For assay [1], the target named is Cellular tumor antigen p53 (Homo sapiens) (UniProt P04637). As to the kind of experiment: Primary qHTS for small molecule compounds that upregulate eGFP-tagged delta133p53alpha (in N-terminal) cells. (AID 2060322). Also: nearly all actives have a fitted effect of over 75% in size. Also: potency is read from the fitted curve at half-maximal effect.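 As to activation: series mostly up to about 56 µM; 0% = DMSO vehicle and 100% = reference activator.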 The note with it: NCI-H358 eGFP-delta133p53alpha fluorescence, 24 h; activation: stronger effect = higher value. In short, it runs like this:
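NCI-H358 cells pre-induced 24 h with 10 ng/ml doxycycline to express N-terminal eGFP-delta133p53alpha, then dosed 24 h at 37C without doxycycline; fixed, Hoechst-stained, GFP intensity by laser scanning cytometry, normalized to DMSO (0%) and 57.5 uM 5-azacytidine (100%).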
Background: In qHTS, concentration-response curves come from the screen itself.

In assay [2] the target is Aldehyde dehydrogenase, mitochondrial (Homo sapiens) (UniProt P05091). As to the kind of experiment: qHTS for Inhibitors of the Aldehyde Dehydrogenase Family (ALDH2) Primary screen (AID 2061308).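 Also: plate controls were vehicle for no effect and reference inhibitor for full effect; nearly all actives have a fitted effect of over 55% in size.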
Assay [3] concerns the target Retinaldehyde dehydrogenase 3 (Homo sapiens) (UniProt P47895). Description: qHTS for Inhibitors of the Aldehyde Dehydrogenase Family (ALDH1A3) Validation screen (AID 2061312). Also: % is scaled to controls: 0 for no effect and ±100 for the full control effect; nearly all actives have a fitted effect of over 45% in size.
The target is the same in assay [4]. As to the kind of experiment: qHTS for Inhibitors of the Aldehyde Dehydrogenase Family (ALDH1A3) Primary screen (AID 2061315).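 Also: plate controls were DMSO vehicle for no effect and reference inhibitor for full effect.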
A short description of assay [5]: BET inhibitor-based combinations targeting novel dependencies in MECOM-rearranged (r) AML: UCSD-AML1 cell line (AID 2202235). Also: nearly all actives have a fitted effect of over 40% in size. Also: potency is read from the fitted curve at half-maximal effect. In short, it runs like this:
(§1)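 Cells at 500/well were exposed for 48 hr to MIPE v5.0 drugs as 11-point dose curves. Viability was read by CellTiter-Glo luminescence and normalized to DMSO and empty-well controls. Activity was expressed as AUC and per-cell-line Z-AUC.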

Assay [6] in a line: BET inhibitor-based combinations targeting novel dependencies in MECOM-rearranged (r) AML: AML-191 cell line (AID 2202236; also: nearly all actives have a fitted effect of over 35% in size; also: potency is read from the fitted curve at half-maximal effect). The method, boiled down: (§2)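 AML cell lines seeded at 500 cells/well, treated with 11-point dose curves for 48 h. Viability by CellTiter-Glo luminescence, normalised to DMSO and empty wells; activity expressed as AUC and per-cell-line Z-transformed AUC.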

A short description of assay [7]: BET inhibitor-based combinations targeting novel dependencies in MECOM-rearranged (r) AML: AML-194 cell line (AID 2202237; also: nearly all actives have a fitted effect of over 40% in size; also: potency is read from the fitted curve at half-maximal effect). In short, it runs like this:
as §2

Assay [8] in a line: BET inhibitor-based combinations targeting novel dependencies in MECOM-rearranged (r) AML: SET-2 cell line (AID 2202231).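 Also: plate controls were DMSO treated cells for no effect and wells without cells for full effect; nearly all actives have a fitted effect of over 35% in size.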 The note with it: SET-2 AML cells viability, CellTiter-Glo luminescence, 48 h; viability: stronger effect = lower value, series mostly up to about 46 µM. In short, it runs like this:
as §2
On the technique in general: Cellular ATP, detected with luciferase, serves as a proxy for viable cell number.

Assay [9] is described as follows: BET inhibitor-based combinations targeting novel dependencies in MECOM-rearranged (r) AML: OCI-AML3 cell line (AID 2202232). Also: nearly all actives have a fitted effect of over 35% in size. Also: potency is read from the fitted curve at half-maximal effect. Particulars: Potency: OCI-AML3 viability. In short, it runs like this: as §2
Assay [10] can be described thus: BET inhibitor-based combinations targeting novel dependencies in MECOM-rearranged (r) AML: MV-4-11 cell line (AID 2202233). Also: nearly all actives have a fitted effect of over 45% in size. Also: potency is read from the fitted curve at half-maximal effect. The method, boiled down: as §1
Assay [11] in a line: BET inhibitor-based combinations targeting novel dependencies in MECOM-rearranged (r) AML: HNT-34 cell line (AID 2202234). Also: nearly all actives have a fitted effect of over 35% in size. Also: potency is read from the fitted curve at half-maximal effect. The method, boiled down:
as §1

Inconclusive results are not listed. More than one record can exist for a structure, and the calls need not agree. A number with no mark means an inactive call. Active and inactive are the calls of the source. Calls follow the shape of the dose curve; as a rule, active = well fitted curve in the direction sought with a large enough effect; inconclusive = small, poorly fitted or top-dose-only effect, or another doubt; inactive = no such curve, though single readings can be large; an effect the other way counts as inactive or inconclusive.

Chain of Cellular tumor antigen p53 (Homo sapiens) (P04637 whole entry, looked up): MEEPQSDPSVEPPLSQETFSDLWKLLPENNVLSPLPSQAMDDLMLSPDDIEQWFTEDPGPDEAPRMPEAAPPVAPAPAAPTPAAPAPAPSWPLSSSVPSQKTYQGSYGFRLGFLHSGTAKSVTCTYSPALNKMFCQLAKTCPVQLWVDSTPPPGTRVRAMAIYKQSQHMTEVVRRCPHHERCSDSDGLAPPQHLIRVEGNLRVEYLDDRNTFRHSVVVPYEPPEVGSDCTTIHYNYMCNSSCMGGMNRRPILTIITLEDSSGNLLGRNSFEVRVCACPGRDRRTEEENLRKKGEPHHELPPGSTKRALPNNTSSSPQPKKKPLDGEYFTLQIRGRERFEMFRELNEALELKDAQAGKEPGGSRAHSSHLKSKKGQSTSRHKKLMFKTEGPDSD

For the molecule `COc1ccc(C2CC(c3ccccc3)=NN2c2ccc(S(N)(=O)=O)cc2)cc1` (stereo not drawn), the Potency in [1] was 21.7 µM (active). Also, in assay [1], the activation is -16.2%. Besides, the Potency result in assay [2], in assay [3], in [4], in [5], in assay [6] and in assay [7] was “inactive” in each case.
Turning to `CC1(O)CC(c2nc(-c3ccc4ccc(-c5ccccc5)nc4c3)c3c(N)nccn23)C1` (stereo not drawn), the Potency in assay [1] is 24.3 µM (active). Further, in assay [1], the activation is 34.8%. Besides, the Potency result in [2], in assay [4], in assay [9], in [10], in [6] and in assay [7] was “inactive” in each case. Besides, the viability (in general, a read-out of living cells in per cent, often relative to untreated cells) in [8] was 83.7%.
Consider `Cc1ccnc(NS(=O)(=O)c2ccc(NC(=O)Nc3ccc(S(=O)(=O)Nc4nccc(C)n4)cc3)cc2)n1`, for which the Potency in assay [1] was 9.68 µM (active). For the same molecule, the activation in assay [1] was 21%. The Potency entry in assay [2], in assay [4], in assay [10], in assay [11], in [5] and in [6] was “inactive” in each case. The Potency result in assay [7] is “inactive”.
On to `CNC(=O)CN1CCC(Oc2cc3c(Nc4cccc(Cl)c4F)ncnc3cc2OC)CC1`, for which the Potency in [1] is 13.7 µM (active); in assay [11], 16.6 µM (active); in assay [5], 20.9 µM (active). Besides, the activation in assay [1] is 14.3%. Besides, the Potency result in [2], in assay [4], in [6] and in assay [7] was “inactive” in each case. Also, in assay [8], the viability was 107%.
For `O=C(O)c1ccc2c(c1)nc(Nc1cccc(Cl)c1)c1ccncc12`, the Potency is 23.9 µM (active) in assay [1]; 8.33 µM (active) in assay [9]; 3.32 µM (active) in assay [10]; 2.63 µM (active) in [11]; 5.9 µM (active) in assay [5]; 7.42 µM (active) in assay [6]. In addition, the Potency in assay [7] is 7.42 µM (active). The activation in assay [1] is 37.3%. Besides, the Potency entry in assay [2] and in assay [4] was “inactive” throughout.
With `CN1CCN(CCOc2cc(OC3CCOCC3)c3c(Nc4c(Cl)ccc5c4OCO5)ncnc3c2)CC1`, the Potency in assay [1] was 12.2 µM (active); in [10], 13.2 µM (active); in assay [11], 1.32 µM (active); in assay [7], 23.5 µM (active). The activation in assay [1] is -8.11%. Moreover, the Potency result in assay [2], in [3] and in assay [4] was “inactive” throughout.

The values above are taken from PubChem BioAssay (NCATS).
